This is a sample that favours compounds with a hit; in the whole collection about 2.3% have one here.
Epigenetic mod – epigenetic modulators derepressing GFP locus in mouse cells | mouse C127i GFP locus derepression, cytometry, 30 h | Potency, µM (titrated, usually from 46.1 µM), for inactives: at the highest dose GFP derepression (activation) | actives 0.09% (n = 68,000); also: % of control where 0% means no effect
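Locus derepression in mouse mammary C127i cells whose integrated CMV-GFP reporter is normally silent; GFP expression after 30 h compound treatment was quantified by counting fluorescent cells.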
Tau fil binding – binds recombinant human tau filaments; AID 596; P10636; actives 2% (n = 71,000); recombinant tau filaments, thioflavin S fluorescence, 15 h; filaments grown with octadecylsulfate alongside compound; Potency, µM (series often up to 57.1 µM), for inactives: top-dose activity change, negative = inhibition;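 also: potency is read from the fitted curve at half-maximal effect; % is scaled to controls: 0 for no effect and ±100 for the full control effect; actives lower thioflavin S fluorescence by blocking filaments or displacing dye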
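Quantitative HTS: thioflavine S signal from ODS-induced tau filaments, excited at 450 nm, emission 510 nm. Conditions: 1 uM tau, 30 uM ODS, 15 h at 37 C, pH 7.4.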
15-hLO-2 inh – inhibitors of human 15-lipoxygenase 2 (ALOX15B); purified 15hLO-2, xylenol orange hydroperoxide absorbance; Potency, µM (doses to about 57.1 µM), inactives show at the top dose activity change, negative = inhibition, most hits filed as inhibitors; actives 0.56% (n = 110,000); also: potency is read from the fitted curve at half-maximal effect; % is scaled to controls: 0 for no effect and ±100 for the full control effect; nearly all actives have a fitted effect of over 60% in size
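Read-out: hydroperoxide product oxidises ferrous iron, measured as xylenol orange complex via the 573-to-405 nm absorbance ratio after 30 min. Reaction: 50 nM enzyme, 15 min compound preincubation, 45 uM arachidonic acid, 90 min RT, Hepes pH 7.5 with Triton X-100.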
HBB splicing – modulators of hemoglobin beta chain splicing. HBB splicing reporter cell assay, activation; EGFP reporter with mutant IVS2-654 intron; response scale: normalised to 500 nM splice-correcting PNA. Potency, µM (highest dose often 46.1 µM), without a hit: at the top dose activation, actives largely listed as activators. actives 0.06% (n = 65,000). AID 925; also: potency is read from the fitted curve at half-maximal effect; 0% is about no effect
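Compounds were applied for 2 days to HeLa EGFP-654 cells, 500/well in Optimem with 2% FCS. The reporter's EGFP is disrupted by mis-splicing of beta-globin intron IVS2-654. Readout: summed well GFP fluorescence from 488 nm laser scanning; reference was 500 nM antisense […] 654 PNA.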
15-hLO inh – 15-hLO (ALOX15) enzyme inhibition; Potency, µM (highest dose often 57.1 µM), for inactives: at the top dose activity change, negative = inhibition, usual class: inhibitors; P16050; purified 15hLO-1, xylenol orange hydroperoxide absorbance; actives 1.4% (n = 74,000); also: potency is read from the fitted curve at half-maximal effect; % is scaled to controls: 0 for no effect and ±100 for the full control effect; nearly all actives have a fitted effect of over 55% in size
Target sequence (P16050 whole entry, looked up): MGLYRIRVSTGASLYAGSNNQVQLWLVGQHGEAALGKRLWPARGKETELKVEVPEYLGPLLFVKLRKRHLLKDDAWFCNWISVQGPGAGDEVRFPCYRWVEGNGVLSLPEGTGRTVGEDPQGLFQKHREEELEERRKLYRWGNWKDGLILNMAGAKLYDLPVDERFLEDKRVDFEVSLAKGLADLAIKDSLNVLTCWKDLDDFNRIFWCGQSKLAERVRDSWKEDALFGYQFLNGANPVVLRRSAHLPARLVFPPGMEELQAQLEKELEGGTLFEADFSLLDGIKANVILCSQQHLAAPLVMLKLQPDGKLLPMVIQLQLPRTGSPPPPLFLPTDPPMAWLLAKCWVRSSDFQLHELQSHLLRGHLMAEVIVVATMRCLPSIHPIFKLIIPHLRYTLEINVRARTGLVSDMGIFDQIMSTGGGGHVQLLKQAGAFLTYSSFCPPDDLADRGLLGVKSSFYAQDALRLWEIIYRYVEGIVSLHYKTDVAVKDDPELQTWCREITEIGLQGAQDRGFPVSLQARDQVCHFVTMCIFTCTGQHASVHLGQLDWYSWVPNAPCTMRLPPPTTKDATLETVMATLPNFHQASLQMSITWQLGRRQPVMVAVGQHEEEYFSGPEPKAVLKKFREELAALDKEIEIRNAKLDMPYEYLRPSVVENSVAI
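Quantitative HTS in 25 mM Hepes pH 7.5 containing 0.01% Triton X-100: human 15hLO-1 at 40 nM, arachidonic acid at 50 uM, 6 min turnover. Product quantified via ferrous oxidation/xylenol orange, 573:405 nm absorbance ratio.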
Ub-GFP proteasome – inhibits proteasome, raising ubiquitin-GFP reporter fluorescence | Potency, µM (highest dose often 45.9 µM), inactives show top-dose activation (GFP accumulation), usual class: activators | Ubiquitin-GFP reporter cells, proteasome inhibition, GFP fluorescence; response scale: untreated = 0%, 10 µM MG-132 = 100% | AID 526 | 67,000 tested, under 10 active; active = well fitted activation curve with a large enough effect, not every such curve was filed as active; inconclusive = small, poorly fitted or top-dose-only effect, or another doubt; inactive = no such curve, though single readings can be large or run the other way; also: potency is read from the fitted curve at half-maximal effect
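Proteasome block read as GFP accumulation: ubiquitin(G76V)-GFP U2OS cells exposed to compound (2.9 nM–46 uM) for 4 hr at 37 C. Normalization used untreated cells as 0% and 10 uM MG-132 as 100%; concentration-response curves fitted.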
* hit, by the source's call; ! = not confirmed by another sample; [ ] = dose if it differs, or a comment. Unless noted, calls follow the shape of the dose curve; as a rule, active = well fitted curve in the direction sought with a large enough effect; inconclusive = small, poorly fitted or top-dose-only effect, or another doubt; inactive = no such curve, though single readings can be large; an effect the other way counts as inactive or inconclusive.

Screening CCOc1cc(C2CC(=O)N3CN(C4CCCCC4)CSC3=C2C#N)ccc1O (centres undefined) returned Tau fil binding -19%, 15-hLO-2 inh inconclusive, HBB splicing 0%, 15-hLO inh inconclusive and Ub-GFP proteasome -6%.
Screening CC(C)=CCC/C(C)=C/CO returned Epigenetic mod 2%[9.22 µM], Tau fil binding 10%[11.4 µM], 15-hLO-2 inh -2%[11.4 µM], HBB splicing 6%[9.22 µM], 15-hLO inh 7.9µM*! and Ub-GFP proteasome 2%[9.17 µM].
`FC(F)(F)c1cnc(Nc2ccc(N3CCOCC3)cc2)c(Cl)c1` gave Epigenetic mod -2%, Tau fil binding 32µM*, 15-hLO-2 inh -11%, HBB splicing 0%[57.5 µM], 15-hLO inh -5% and Ub-GFP proteasome -1%.
Screening O=C(c1cnn2c(C(F)(F)F)cc(-c3ccco3)nc12)N1CCCc2ccccc21 returned Epigenetic mod 2%, Tau fil binding inconclusive, 15-hLO-2 inh -2%, HBB splicing -1%[0.0738 µM], 15-hLO inh -9%[11.4 µM] and Ub-GFP proteasome 15%[9.17 µM].
CCN(Cc1cc2ccccc2[nH]c1=O)S(=O)(=O)c1ccccc1 was read as Epigenetic mod 6%, Tau fil binding 13µM*, 15-hLO-2 inh -14%, HBB splicing -2%, 15-hLO inh inconclusive and Ub-GFP proteasome 1%.
COC(=O)[C@H](Cc1ccccc1)NC(=O)[C@@H](C)CO was read as HBB splicing 2%[9.22 µM] and 15-hLO inh 0%[11.4 µM].
Screening C[C@H](CN(C)C)C(=O)c1ccccc1C(=O)O returned Epigenetic mod 3%[9.22 µM], Tau fil binding -4%[11.4 µM], 15-hLO-2 inh 2%[11.4 µM], HBB splicing 3%[9.22 µM], 15-hLO inh 6%[11.4 µM] and Ub-GFP proteasome 1%[9.17 µM].
CS(=O)(=O)c1ccc(/C=N\NC(N)=S)cc1 was read as Epigenetic mod -2%[9.22 µM], Tau fil binding -1%[11.4 µM], 15-hLO-2 inh -7%[11.4 µM], HBB splicing 3%[9.22 µM], 15-hLO inh -1%[11.4 µM] and Ub-GFP proteasome 1%[9.17 µM].
Cc1ccc(OCC(=O)Nc2ccc(N3CCCC3)cc2)cc1C was read as Epigenetic mod -2%, Tau fil binding 1.6µM*, 15-hLO-2 inh 8%, HBB splicing 0%[0.0738 µM], 15-hLO inh 5µM* and Ub-GFP proteasome -6%[9.17 µM].
Screening CO/N=C1\CN(c2nc3c(cc2F)c(=O)c(C(=O)O)cn3C2CC2)CC1CN (centres undefined) returned 15-hLO-2 inh 0% and 15-hLO inh 8%.
O=C1C(Cl)=C(N2CCOCC2)C(=O)N1c1cccc(Cl)c1 was read as Epigenetic mod 0%, Tau fil binding 10%[11.4 µM], 15-hLO-2 inh 15%, HBB splicing 0%[0.0738 µM], 15-hLO inh 4µM* and Ub-GFP proteasome -2%[9.17 µM].
Screening Cc1cncn1CCc1nc2c3ccccc3nc(=S)n2[nH]1 returned Epigenetic mod 1%, Tau fil binding -36%, HBB splicing -1%, 15-hLO inh 0% and Ub-GFP proteasome 4%.
Screening CCc1ccc(C2C(C#N)=C(N)SC(N)=C2C#N)s1 returned Epigenetic mod -2%, Tau fil binding 25µM*, 15-hLO-2 inh inconclusive, HBB splicing 0%[9.22 µM], 15-hLO inh 10µM* and Ub-GFP proteasome -4%.
Screening COc1ccc(N2CCC(CNC(=O)Nc3ccc(OC)cc3OC)C2)cc1 (centres undefined) returned Epigenetic mod 0%, Tau fil binding 20µM*, 15-hLO-2 inh inconclusive, HBB splicing -1%, 15-hLO inh inconclusive and Ub-GFP proteasome -6%.
O=C(Nc1ccc(N2CCOCC2)cc1)c1ccc2nc(-c3ccco3)c(-c3ccco3)nc2c1 was read as Epigenetic mod 0%, Tau fil binding 7.9µM*, 15-hLO-2 inh -24%, HBB splicing 0%, 15-hLO inh -23% and Ub-GFP proteasome -1%.
CCCC(=O)Nc1nc(C)c(-c2csc(Nc3cc(OC)ccc3OC)n2)s1 was read as 15-hLO-2 inh -6%.

Assay outcomes deposited in PubChem by National Center for Advancing Translational Sciences (NCATS).
